# Results taken from PubChem BioAssay (EPA / NIEHS).
# Activity calls are given as the source filed them. Rule for the calls: active = hit-call score of the fitted dose curve at least 0.9, where 1 is the maximum; inactive = score below 0.9.
# How the values were obtained:
# Conditions in all cases: mRNA level, 48 h; actives raise or lower the signal
# [1] = read-out: ABC Transporter (ABCB1), ABCB1 (gene 5243); test: LTEA_HepaRG_ABCB1: Life Technologies and Expression Analysis (LTEA) Assay for ABC Transporter (ABCB1) using HepaRG (AID 2283460)
# How it was run: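 Human liver HepaRG line treated 48 h with up to 100 uM compound (eight half-log points, 0.5% DMSO); ABCB1 mRNA change fitted bidirectionally against DMSO controls.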
# [2] = read-out: growth arrest and DNA damage 45 (GADD45B), GADD45B (gene 4616); test: LTEA_HepaRG_GADD45B: Life Technologies and Expression Analysis (LTEA) Assay for growth arrest and DNA damage 45 (GADD45B) using HepaRG (AID 2283461)
# How it was run: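 Values are bidirectional concentration-response fits against 0.5% DMSO controls. Underlying data: qRT-PCR mRNA levels in human HepaRG liver cells treated 48 h in serum-free induction medium, eight concentrations topping at 100 uM.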
# [3] = read-out: ABC Transporter (ABCC3), ABCC3 (gene 8714); test: LTEA_HepaRG_ABCC3: Life Technologies and Expression Analysis (LTEA) Assay for ABC Transporter (ABCC3) using HepaRG (AID 2283462)
# How it was run: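 Differentiated HepaRG liver cells receive test chemicals at eight concentrations (max 100 uM) for 48 h. Expression of ABCC3 is quantified by qRT-PCR against ACTB, GAPDH and POLR2A, and activity is fitted in both directions against the DMSO control.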
# [4] = read-out: ABC Transporter (ABCC2), ABCC2 (gene 1244); test: LTEA_HepaRG_ABCC2: Life Technologies and Expression Analysis (LTEA) Assay for ABC Transporter (ABCC2) using HepaRG (AID 2283464)
# How it was run: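 Gene expression of ABCC2 was determined by qRT-PCR in HepaRG cells exposed 48 h to chemicals (highest 100 uM, half-log dilutions). Activity was fitted in both directions relative to 0.5% DMSO vehicle.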
# [5] = read-out: Broad substrate specificity ATP-binding cassette transporter ABCG2 (Homo sapiens) (UniProt Q9UNQ0); test: LTEA_HepaRG_ABCG2: Life Technologies and Expression Analysis (LTEA) Assay for ABC Transporter (ABCG2) using HepaRG (AID 2283465)
# How it was run: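 Gene expression of ABCG2 in HepaRG liver cells is quantified by qRT-PCR following 48 h exposure across an eight-point series topping at 100 uM. Values come from bidirectional fitting relative to DMSO vehicle.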
# [6] = read-out: ATP-citrate lyase (ACLY), ACLY (gene 47); test: LTEA_HepaRG_ACLY: Life Technologies and Expression Analysis (LTEA) Assay for ATP-citrate lyase (ACLY) using HepaRG (AID 2283466)
# How it was run: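 ACLY expression changes in human HepaRG liver cells are quantified by qRT-PCR after 48 h exposure to test chemicals (maximum 100 uM, half-log steps). Values are fitted in both directions relative to 0.5% DMSO vehicle.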
# [7] = read-out: Peroxisomal acyl-coenzyme A oxidase 1 (ACOX1) gene, ACOX1 (gene 51); test: LTEA_HepaRG_ACOX1: Life Technologies and Expression Analysis (LTEA) Assay for Peroxisomal acyl-coenzyme A oxidase 1 (ACOX1) gene using HepaRG (AID 2283467)
# How it was run: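 Human HepaRG hepatic cultures, 48 h treatment with test chemicals up to 100 uM. ACOX1 expression read by qRT-PCR relative to 0.5% DMSO vehicle.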
# [8] = read-out: Alkaline Phosphatase, Placental (ALPP) gene, ALPP (gene 250); test: LTEA_HepaRG_ALPP: Life Technologies and Expression Analysis (LTEA) Assay for Alkaline Phosphatase, Placental (ALPP) gene using HepaRG (AID 2283468);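 for AC50: ALPP transcript by TaqMan qRT-PCR normalized to ACTB GAPDH and POLR2A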
# How it was run: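 Expression of ALPP was quantified by qRT-PCR against three housekeeping genes in human HepaRG cultures treated for 48 h with an eight-point concentration series up to 100 uM. Activity in either direction was fitted relative to 0.5% DMSO.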
# [9] = read-out: Bcl-2 (BAD) gene, BAD (gene 572); test: LTEA_HepaRG_BAD: Life Technologies and Expression Analysis (LTEA) Assay for Bcl-2 (BAD) gene using HepaRG (AID 2283469)
# How it was run: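 Activity values reflect up- or down-regulation of BAD mRNA in human HepaRG hepatic cells treated 48 h in serum-free medium, with eight-point half-log dosing capped at 100 uM and 0.5% DMSO vehicle.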
# [10] = read-out: ABC Transporter (ABCB11), ABCB11 (gene 8647); test: LTEA_HepaRG_ABCB11: Life Technologies and Expression Analysis (LTEA) Assay for ABC Transporter (ABCB11) using HepaRG (AID 2283463)
# How it was run: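 Using HepaRG cultures held in 0.5% DMSO, chemicals were tested at half-log dilutions from 100 uM for 48 h. Induction or suppression of ABCB11 mRNA, normalized to ACTB, GAPDH and POLR2A, was fitted bidirectionally against vehicle.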
# Chain of Broad substrate specificity ATP-binding cassette transporter ABCG2 (Homo sapiens) (Q9UNQ0 whole entry, looked up): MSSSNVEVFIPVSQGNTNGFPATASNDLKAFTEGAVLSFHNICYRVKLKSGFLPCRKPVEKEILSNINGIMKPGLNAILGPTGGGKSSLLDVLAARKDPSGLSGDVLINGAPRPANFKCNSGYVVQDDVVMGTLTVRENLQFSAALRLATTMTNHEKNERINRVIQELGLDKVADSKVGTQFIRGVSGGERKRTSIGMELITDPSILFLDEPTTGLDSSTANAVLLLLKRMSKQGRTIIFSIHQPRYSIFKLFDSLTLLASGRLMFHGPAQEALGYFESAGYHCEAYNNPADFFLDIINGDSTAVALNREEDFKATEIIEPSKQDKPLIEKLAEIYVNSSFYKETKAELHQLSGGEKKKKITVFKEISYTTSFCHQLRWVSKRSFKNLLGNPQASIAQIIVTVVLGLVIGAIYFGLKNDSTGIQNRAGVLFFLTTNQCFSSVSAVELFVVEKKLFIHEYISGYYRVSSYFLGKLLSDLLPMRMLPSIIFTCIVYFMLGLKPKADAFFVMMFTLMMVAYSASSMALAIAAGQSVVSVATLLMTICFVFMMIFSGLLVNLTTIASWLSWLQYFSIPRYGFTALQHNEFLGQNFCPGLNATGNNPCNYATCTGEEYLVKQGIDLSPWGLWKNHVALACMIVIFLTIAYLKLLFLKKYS
Structure (SMILES),outcome [1],outcome [2],outcome [3],outcome [4],outcome [5],outcome [6],outcome [7],outcome [8],outcome [9],AC50 [1],AC50 [4],AC50 [8],AC50 [3],AC50 [5],AC50 [6],outcome [10],AC50 [9],AC50 [2]
O=[N+]([O-])c1ccc(Cl)c(Cl)c1,inactive,inactive,inactive,inactive,inactive,inactive,inactive,inactive,inactive,,,,,,,,,
ClC(Cl)(Cl)c1ccccc1,inactive,inactive,inactive,inactive,inactive,inactive,inactive,inactive,inactive,,,,,,,,,
CCNc1nc(Cl)nc(NC(C)(C)C)n1,,inactive,inactive,,inactive,inactive,inactive,,inactive,7.02 µM (active),4.01 µM (active),9.92 µM (active),,,,,,
OCC1CO1 (stereo not given),inactive,inactive,inactive,inactive,inactive,inactive,inactive,inactive,inactive,,,,,,,,,
[N-]=[N+]=[N-],inactive,inactive,,inactive,,,inactive,inactive,inactive,,,,69.3 µM (active),34.4 µM (active),73.4 µM (active),,,
CC(Cc1ccc(OCC(=O)O)cc1)NCC(O)c1csc(C(F)(F)F)n1 (stereo not given),inactive,inactive,inactive,inactive,inactive,inactive,inactive,,inactive,,,0.0552 µM (active),,,,,,
O=C(O)C(Cl)Cl,inactive,inactive,inactive,inactive,inactive,inactive,inactive,inactive,inactive,,,,,,,,,
O=[N+]([O-])c1ccccc1,inactive,inactive,inactive,inactive,inactive,inactive,inactive,inactive,inactive,,,,,,,,,
CCOS(=O)(=O)OCC,inactive,inactive,inactive,inactive,inactive,inactive,inactive,inactive,inactive,,,,,,,,,
CCCCc1ccccc1,inactive,inactive,inactive,inactive,inactive,inactive,inactive,inactive,inactive,,,,,,,,,
O=P1(N(CCCl)CCCl)NCCCO1 (stereo not given),inactive,inactive,inactive,inactive,inactive,inactive,inactive,inactive,inactive,,,,,,,,,
CCCCN(CCCC)N=O,inactive,inactive,inactive,inactive,inactive,inactive,inactive,inactive,inactive,,,,,,,,,
CCN(CC)c1ccccc1,inactive,inactive,inactive,inactive,inactive,inactive,inactive,inactive,inactive,,,,,,,,,
CCCCCCCc1ccc(O)cc1,inactive,inactive,inactive,inactive,inactive,inactive,inactive,inactive,inactive,,,,,,,,,
Cc1cccc(N)c1,inactive,inactive,inactive,inactive,inactive,inactive,inactive,inactive,inactive,,,,,,,,,
CCC1(c2ccccc2)C(=O)N=C(O)NC1=O (stereo not given),inactive,inactive,inactive,inactive,inactive,inactive,inactive,inactive,inactive,,,,,,,inactive,,
c1nc[nH]n1,inactive,inactive,inactive,inactive,inactive,inactive,inactive,,,,,0.109 µM (active),,,,,0.105 µM (active),
c1ccc2c(c1)Nc1ccccc1S2,inactive,,inactive,inactive,inactive,inactive,inactive,inactive,inactive,,,,,,,,,85.3 µM (active)
CN(C)C(=O)Cl,inactive,inactive,inactive,inactive,inactive,inactive,inactive,inactive,inactive,,,,,,,,,
c1cc2c3c(cccc3c1)CC2,inactive,inactive,inactive,inactive,inactive,inactive,inactive,inactive,inactive,,,,,,,,,
CCOP(=S)(OCC)SCSCC,inactive,inactive,inactive,inactive,inactive,inactive,inactive,inactive,inactive,,,,,,,,,
